Test results from PubChem BioAssay (Tox21).
Inconclusive results are not listed. A call without a number means that no potency is given here. Activity calls are given as the source filed them. The call rests on the fitted dose curve.

Test: qHTS assay to identify small molecule agonists of H2AX - cell viability counter screen (AID 1224847); further: top concentration of the series differs between compounds; nearly all actives have a fitted effect of over 30% in size
Conditions: CHO-K1 viability, CellTiter-Glo luminescence, 3 h; series mostly up to 154 µM
Text: National Center for Advancing Translational Sciences [NCATS]
NIH Chemical Genomics Center [NCGC]
U.S. Environmental Protection Agency [EPA]
National Institutes of Environmental Health Sciences [NIEHS]
National Toxicology Program [NTP]
U.S. Food and Drug Administration [FDA]
HTRF phospho-H2AX (Ser139) assay (Cisbio Bioassays, US) enables the quantitative detection of the histone variant H2AX when phosphorylated on serine 139. When double-stranded DNA breaks, either by ionizing radiation or endogenous physiological processes, H2AX becomes phosphorylated at Ser139. This phospho-Ser139 serves as a sensitive biomarker for the detection of such breaks, localizing the site of DNA repair. So, HTRF phospho-H2AX Ser139 is a pertinent assay to study genome stability, the cell cycle, DNA repair, and it serves as a biomarker for cancer, and to understand aging. Wild type CHO-K1 cells were used to identify the inducers of Phospho-H2AX Ser 139 from the Tox21 compound collections. Also cytotoxicity of the Tox21 10K compound library against the CHO-K1 cell line was tested by measuring the cell viability using CellTiter-Glo assay (Promega, Madison, WI).
Tox21 Assay Protocol Summary:
The CHO-K1 cells suspended in culture medium containing 10% FBS were dispensed at 1000 cells/ 3 ul/well in 1536-well white wall/solid bottom plates (Greiner Bio-One North America, NC) using a Multidrop Combi (Thermo Fisher Scientific Inc., Waltham, MA). After the assay plates were incubated at 37C overnight, 23 nl of compounds at 15 concentrations (from 5-48 columns) or positive control (from 1 to 4 columns) were transferred to the assay plates using a Pintool station (Wako, San Diego, CA) into each well resulting in a final DMSO concentration of 0.76%. After 3hr incubation at 37C, 3 uL/well CellTiter-Glo luminescent cell viability reagent (Promega Corporation, Madison, WI) was added using a Flying Reagent Dispenser (FRD) (Aurora Discovery, CA). After incubation at room temperature for 30 min, the luminescence intensity was read using a ViewLux plate reader (PerkinElmer, Waltham, MA).

Row | SMILES | Potency | activity change, negative = cytotoxicity
1 | O=C1Nc2cc(Cl)ccc2Oc2ccccc21 | inactive | –
2 | N#CCc1cccc(C(F)(F)F)c1 | inactive | –
3 | CC(C)(C)c1ccc(S)cc1 | inactive | –
4 | C#CCOC(=O)[C@@H](C)Oc1ccc(Oc2ncc(Cl)cc2F)cc1 | inactive | –
5 | CC(=O)/C=C/C1C(C)=CCCC1(C)C (stereo not given) | inactive | –
6 | Oc1ccc2c(c1)OCO2 | inactive | –
7 | CCCCCC(CO)CCC (stereo not given) | inactive | –
8 | C=Cc1c(C)c2cc3[nH]c(cc4nc(cc5nc(cc1[nH]2)C(C)=C5CCC(=O)O)C(CCC(=O)O)=C4C)c(C)c3C=C | inactive | –
9 | O=C(CCN1CCN2CCCC2C1)N1c2ccccc2Sc2ccc(Cl)cc21 (stereo not given) | – | -4.72% [at 31.6 µM] (inactive)
10 | CN1CCN(C2=Nc3cc(Cl)ccc3Nc3ccccc32)CC1 | inactive | –
11 | O=C1CCCCCO1 | inactive | –
12 | CCOc1cc(OCC)c(C(=O)CCC(=O)O)cc1OCC | inactive | –
13 | CN1CCC[C@@H]1c1cccnc1 | inactive | –
14 | COc1ccc([C@@H]2Sc3ccccc3N(CCN(C)C)C(=O)[C@@H]2OC(C)=O)cc1 | inactive | –
15 | CCCCCC/C=C/C=O | inactive | –
16 | CNS(=O)(=O)Cc1ccc2[nH]cc(CCN(C)C)c2c1 | inactive | –
17 | Cl/C(=C\n1cncn1)c1ccc(Cl)cc1Cl | inactive | –
18 | Cc1ccc(C(N)=O)cc1N | inactive | –
19 | CCN(CC)CCOC(=O)C1(c2ccccc2)CCCC1 | inactive | –
20 | CC(=O)OC/C=C/c1ccccc1 | inactive | –

Row | SMILES | Potency | activity change, negative = cytotoxicity
21 | CCCCCCCCCO | inactive | –
22 | CCCCOC(O)CC (stereo not given) | inactive | –
23 | C=C(C)C(=O)OC(C)C | inactive | –
24 | N#Cc1c(F)cccc1F | inactive | –
25 | Cc1ccc(C)o1 | inactive | –
26 | N=C(N=C(N)N)N1CCOCC1 | inactive | –
27 | CN(C)CCCOc1nn(Cc2ccccc2)c2ccccc12 | inactive | –
28 | CC[C@@H]1C[C@H](N(Cc2cc(C(F)(F)F)cc(C(F)(F)F)c2)C(C)=O)c2cc(C(F)(F)F)ccc2N1C(=O)OC(C)C | inactive | –
29 | O=[N+]([O-])c1cc[n+]([O-])cc1 | inactive | –
30 | CCN(CC)CCc1nc(-c2ccccc2)no1 | inactive | –
31 | Nc1nc(N)c2nc(CNc3ccc(C(=O)N[C@@H](CCC(=O)O)C(=O)O)cc3)cnc2n1 | inactive | –
32 | COC(=O)C(C)=O | inactive | –
33 | Cn1c(NCCN(CCO)CCCc2ccc([N+](=O)[O-])cc2)cc(=O)n(C)c1=O | inactive | –
34 | Oc1ccc(C(O)CNCCCCCCNCC(O)c2ccc(O)c(O)c2)cc1O (stereo not given) | inactive | –
35 | c1ccc(OCc2ccc(CCCN3CCOCC3)cc2)cc1 | inactive | –
36 | OCCC1CCCCN1 (stereo not given) | inactive | –
37 | CC[C@H](C)[C@H](N)C(=O)O | inactive | –
38 | CC(C)NCC(O)COc1ccc(CC(N)=O)cc1 (stereo not given) | inactive | –
39 | O=C=NC1CCC(CC2CCC(N=C=O)CC2)CC1 (stereo not given) | inactive | –
40 | Cc1c(Cn2ccnc2)c2ccccc2n1CCC(=O)O | inactive | –
